Experimental findings from the supplement of paper PMC12024424 are described below.

The structures appear in SMILES notation. Counter-ions that a name gives are not always drawn.

In assay [1] the test system is Staphylococcus aureus Sa2 (MRSA, cystic fibrosis isolate). The assay can be described thus: growth reduction vs untreated control (OD550); higher = stronger antibacterial activity. The conditions noted are these: 0.1 mM; 24 h. On the procedure: (§1)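 Single-dose screen of the MedChem Express Drug Repurposing Library (0.1 mM, 1% DMSO) against planktonic MRSA S. aureus Sa2 (CF isolate) in TSB in 96-well plates, 37 °C aerobic, 24 h. Assays were run in triplicate and repeated twice.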

For assay [2] the test system is unchanged. As to the kind of experiment: growth reduction vs untreated control (viable cell count); higher = stronger antibacterial activity; extreme values may be limits of the assay. The conditions noted are these: 0.1 mM; 24 h. On the procedure:
as §1

Regarding `CN1CC[C@@H](NC(=O)Nc2ccc(C#N)cc2)C[C@@H]1c1nc2ccccc2[nH]1` [Glasdegib], the growth reduction in assay [1] is 100%; in assay [2], 98%.
Turning to `CN1C(C(=O)Nc2ccccn2)=C(O)c2sc(Cl)cc2S1(=O)=O` [Lornoxicam], the growth reduction in assay [1] was 97.2%; in assay [2], 98%.
The corresponding values for `CC1(C)S[C@@H]2[C@H](NC(=O)[C@H](N)c3ccccc3)C(=O)N2[C@H]1C(=O)OCOC(=O)[C@@H]1N2C(=O)C[C@H]2S(=O)(=O)C1(C)C` [Sultamicillin (tosylate)] are 100% and 100%.
Regarding `CCCCCCCCCCCCCCCCCCOP(=O)([O-])OC1CC[N+](C)(C)CC1` [Perifosine], the figures for the growth reduction in assay [1] and in assay [2] were 96.9% and 100%, respectively.
For `C1CCC(C(CC2CCCCN2)C2CCCCC2)CC1` (stereo not given) [Perhexiline maleate], the growth reduction in assay [1] and in assay [2] was 100% in each case.
Turning to `CCCCc1oc2ccc(NS(C)(=O)=O)cc2c1C(=O)c1ccc(OCCCN(CCCC)CCCC)cc1` [Dronedarone (Hydrochloride)], the growth reduction in assay [1] was 92.6%; in assay [2], 100%.
On the same counts, the results for `COc1cccc(OC)c1-c1cc(C(=O)NC2(C(=O)O)C3CC4CC(C3)CC2C4)nn1-c1ccnc2cc(Cl)ccc12` (stereo not given) [Meclinertant] are 100% and 100%.
As for `CC(C)(O)c1ccccc1CC[C@@H](SCC1(CC(=O)O)CC1)c1cccc(/C=C/c2ccc3ccc(Cl)cc3n2)c1` [Montelukast (sodium)], the growth reduction in assay [1] and in assay [2] was 100% each time.
With `Cc1nc(Nc2ccc(F)cc2)nc(N2CCc3ccccc3C2C)c1C` (stereo not given) [Revaprazan (hydrochloride)], the growth reduction in assay [1] turned out to be 93.4%; in assay [2], 100%.
The corresponding values for `CCCCCCCCCCCC[N+](C)(C)CCOc1ccccc1` [Domiphen (bromide)] are 100% and 100%.
